Out of some 69,000 compounds screened, about 8,600 (12%) showed an effect of 50% or more. For the sample, strong results were picked, then their nearest neighbours and some compounds at random.
tested on: Plasmodium berghei; test: Screen against P. berghei liver stage (PbLuc), transformed with Luciferase, at 10uM; format: functional, HepG2; details: tested at 10 uM

Point of comparison: `N#CCSCCCN1CCN(C(=O)C2CCCC2)CC1`, INHIBITION 50.7%. Against it:
- O=C(NCCNc1ncccn1)C1CC(=O)N(Cc2ccccn2)C1 (stereo not drawn) — lower, 50.5%
- O=C(NCCNc1ncccn1)C1CC(=O)N(Cc2ccccc2)C1 (stereo not drawn) — lower, -24.2%
- O=C(NCCNc1ncccn1)C1CC(=O)N(Cc2ccco2)C1 (stereo not drawn) — lower, 2.3%
- O=C1CCc2cc(NC(=O)C3CCCN3c3nccs3)ccc2N1 (stereo not drawn) — lower, 24.3165%
- O=C(C1CCOCC1)N(CCc1ccccc1)C1CCOC1 (stereo not drawn) — lower, -5.33%
- O=C1CC[C@H](C(=O)N(CCc2ccccc2)C2CCOC2)N1 (stereo partly drawn) — higher, 55%
- O=C(C1CC1)N(CCc1ccccc1)C1CCOC1 (stereo not drawn) — lower, -28.6%
- C[C@H]1CN(C(=O)N(C)C)C[C@@]12CCN(c1ccsc1)C2=O — lower, 36.9%
- O=C(NCC(F)F)c1ccc(S(=O)(=O)NCCc2cn[nH]c2)cc1 — lower, 35.8%
- O=C(c1ccc(S(=O)(=O)NCCc2ccncc2)cc1)N1CCCC1 — higher, 57.6%
- O=C(c1ccc(S(=O)(=O)NCCc2ccccn2)cc1)N1CCCC1 — lower, 30.3%
- O=C(NCC(F)F)c1ccc(S(=O)(=O)NCCc2c[nH]cn2)cc1 — lower, 10.4%
- O=C(c1ccc(S(=O)(=O)NCc2ccncc2)cc1)N1CCNCC1 — lower, 19.5%
- O=C(NCC(F)F)c1ccc(S(=O)(=O)NCCc2ccncc2)cc1 — higher, 52.2%
- CC(C)c1nccn1C1CCCN(C(=O)c2cn3cccnc3n2)C1 (stereo not drawn) — lower, 1.78%
- Cn1c(C(=O)NC2CC2)nc2c1CCN(c1ncccn1)C2 — lower, 21.6%
- Cn1c(C(=O)NC2CCCC2)nc2c1CCN(Cc1ccccc1)C2 — lower, -18.5%
- Cc1ncccc1NC(=O)c1nc2c(n1C)CCN(C(=O)C1CC1)C2 — higher, 66.6%
- Cc1cnn(CC2CCCCN2c2nn3cc(C)nc3s2)c1 (stereo not drawn) — lower, -23.9%
- CC1(C)CN(C(=O)c2occc2COc2cccc(C#N)c2)CCO1 — lower, -10.8%
- Cc1cnn(C2CN(CCOc3cccc(C#N)c3)C2)c1 — higher, 69.9%
- Cc1cnn(C2CN(CCCOc3ccc(C#N)cc3)C2)c1 — lower, 49%
- Cn1ccnc1CN1CCN(CCOc2ccccc2C#N)CC1 — lower, 44.8%
- Cc1cnn(C2CN(CCOc3ccc(C#N)cc3)C2)c1 — lower, -26.1%
- Cc1cc(C)n(CC2CN(CCOc3ccccc3C#N)CCO2)n1 (stereo not drawn) — lower, -10.6%
- Cc1cnn(C2CN(CCOc3ccccc3C#N)C2)c1 — higher, 58.8%
- O=C(NCCc1cc(N2CCOCC2)nc(N2CCCC2)n1)C1CC1 — lower, 15.548%
- O=C(CC1CC2(CCN(CC3CC3)CC2)Oc2ccccc21)NC1CC1 (stereo not drawn) — lower, 7.5%
- Fc1ccc([C@@H]2COC[C@H]2NCc2cccc(F)c2)cc1 — lower, 20.2%
- CCN1CCc2c(CNC(=O)c3nccn3C)cncc2C1 — lower, 35.8%
- C=C/C=c1\c(=C/C)oc2c(NCc3ccccc3)nc(C)nc12 — higher, 68%
- Cc1nn(C)c2c(NCc3ccccn3)ncnc12 — lower, 42.1%
- C=C/C=c1\c(=C/C)oc2c(NCc3ccccc3)ncnc12 — higher, 60.3%
- Cc1nc(NCc2cccnc2)c2c(n1)c(C)nn2C — lower, 1.81%
- C=C/C=c1\c(=C/C)oc2c(NCc3ccccc3)nc(CC)nc12 — lower, 22.5%
- Cc1ncc(CN)c(-c2cn(C)c3ccccc23)n1 — lower, 9.05%
- CN(CC(N)=O)C(=O)C1Cc2cc(Cl)ccc2O1 (stereo not drawn) — lower, -5.64%
- CN(C)CC1(O)CCN(C(=O)Cc2ccc3c(c2)CCCC3)C1 (stereo not drawn) — lower, 20.6%
- CN(C)CC1(O)CCN(C(=O)Cc2ccc(Cl)c(Cl)c2)C1 (stereo not drawn) — lower, 39.1%
- CN(C)CC1(O)CCCN(C(=O)Cc2ccc(Cl)c(Cl)c2)C1 (stereo not drawn) — higher, 52.2%
- O=C1[C@@H]2CN(c3ncnc4sccc34)C[C@]2(C(=O)O)CN1CC1CC1 — lower, 29.2%
- Cc1nn(C)c(N(C)C)c1CNC1CCOc2c(Cl)cccc21 (stereo not drawn) — lower, -17.7%
- COc1ccccc1C1(O)CCCN(C(=O)c2ccnn2C(C)C)C1 (stereo not drawn) — lower, -24.4%
- CNC(=O)[C@@H]1CN(C(=O)C(C)C)C[C@H]1c1ccnc(N2CCCC2)n1 — lower, 21.7%
- Cc1noc(C2CCC3(CCN(C(=O)C4CCOCC4)CC3)O2)n1 (stereo not drawn) — lower, 32.2%
- NC(c1ccccc1)c1ccc(OC(F)F)cc1 (stereo not drawn) — lower, 29.3%
- NC(CC1CCCCC1)c1ccccc1 (stereo not drawn) — lower, 5.15%
- NC(=O)C(NC1CCN(CC2CCCCC2)CC1)c1ccc(F)cc1 (stereo not drawn) — lower, -55.1%
- NC(=O)C(NC1CCN(CC2CCCCC2)CC1)c1ccccc1 (stereo not drawn) — lower, -139%
- NC(CC1CCCC1)c1ccc(Oc2ccccc2)cc1 (stereo not drawn) — higher, 80.1%
- NC(CC1CCCC1)c1ccccc1 (stereo not drawn) — higher, 62.2%
- COCc1noc(Cc2cc(Cl)c3c(c2)OCCCO3)n1 — lower, -69.2%
- CC(C)(C)CC(=O)NCCCn1cncn1 — lower, 40.6%
- Cc1cn2c(n1)CCC(NC(=O)c1cncnc1C)C2 (stereo not drawn) — lower, -0.219%
- Cc1ccc(C(=O)N2CCN(CCCSCC#N)CC2)o1 — lower, 0.139%
- CC1CCN(CCNC(=O)C2CCN(C(=O)C3CC3)CC2)CC1 — lower, -8.23%
- N#CCSCCCN1CCC(C(=O)N2CCCCCC2)CC1 — higher, 51.8%
- CC(NCCN1CCN(C(=O)C2CCCC2)CC1)c1cnn(C)c1 (stereo not drawn) — lower, 17.1%
- N#CCSCCCN1CCCC(C(=O)N2CCCCCC2)C1 (stereo not drawn) — lower, 35.5%
- O=C(O)c1cc(S(=O)(=O)Nc2ccc(F)cc2Cl)cc2c1OCCO2 — lower, 23.5%
- O=C([C@H]1CCCO1)N1CCCC2(CCN(Cc3ccncc3)C2=O)C1 (stereo partly drawn) — lower, 10.3%
- CN1C(=O)CCCC12CCCN(C(=O)c1cc(F)cc(F)c1)C2 (stereo not drawn) — lower, 33.4%
- Cn1cc(CC(=O)N2CCCC(n3cncn3)C2)cn1 (stereo not drawn) — lower, 17.4%
- Cc1cnc(CNC(=O)CCCn2cnc3ccccc3c2=O)cn1 — lower, 34.6%
- Cc1csc2c(C3CCCN(C(=O)CCCn4cncn4)C3)nc(C)n12 (stereo not drawn) — lower, -1.16%
- Cc1csc2c(C3CCCN(C(=O)CCn4cncn4)C3)nc(C)n12 (stereo not drawn) — lower, 5.34%
- CCc1noc(CCCC(=O)N2CCCC(c3ccn[nH]3)C2)n1 (stereo not drawn) — lower, 42.8%
- Cc1csc2c(C3CCCN(C(=O)CCn4ccnc4)C3)nc(C)n12 (stereo not drawn) — higher, 57.3%
- CC(C)c1nc(C2CCCN(C(=O)CCn3cncn3)C2)no1 (stereo not drawn) — lower, 31.2%
- CC(C)c1nc(C2CCCN(C(=O)CCn3ccnc3)C2)no1 (stereo not drawn) — higher, 56.1%
- CCCc1noc(CCC(=O)N2CCCC(c3ccn[nH]3)C2)n1 (stereo not drawn) — lower, 16.8%
- Cc1nc(C2CCCN2C(=O)CCCn2cccn2)no1 (stereo not drawn) — lower, -25.9%
- CC(C)c1nc(C2CCCN(C(=O)CCCn3cccn3)C2)no1 (stereo not drawn) — lower, -29.8%
- Cc1nc(C2CCCN(C(=O)CCCn3cccn3)C2)no1 (stereo not drawn) — higher, 53.5%
- CC(C)c1nc(C2CCCN(C(=O)CCCn3ccnc3)C2)no1 (stereo not drawn) — lower, -19.4%
- O=C(CCCc1nc(C2CC2)no1)N1CCCC(c2ccn[nH]2)C1 (stereo not drawn) — higher, 52.6%
- Cc1ccc(S(=O)(=O)Nc2cnn(C3CCOCC3)c2)cc1C — lower, -52.5%
- CCCc1ccc(S(=O)(=O)NC(=O)CCc2cscn2)cc1 — lower, 16.2%
- O=S(=O)(c1cncc(F)c1)N1CCSC2(CCCCC2)C1 — lower, 28.5%
- COc1c(C2CCCN2C(=O)c2cccnc2N(C)C)c(C)nn1C (stereo not drawn) — lower, 23.4%
- COc1ccc(-n2cc(CNC(=O)c3cc[nH]n3)nn2)cc1 — lower, -120%
- O=S(=O)(CCCN1CCc2c(ncn2C2CC2)C1)c1ccccc1 — lower, -27.5%
- CCCN1C(=O)CC(N2CCN(c3ccc(F)cc3)CC2)C1=O (stereo not drawn) — lower, -34.7%
- CC(C)N1C(=O)CC(N2CCN(c3ccc(F)cc3)CC2)C1=O (stereo not drawn) — lower, 14.3%
- CC(C)CN1C(=O)CC(N2CCN(c3ccc(F)cc3)CC2)C1=O (stereo not drawn) — higher, 54%
- CCN(Cc1ccc2c(c1)OCO2)C(=O)NC(C)Cn1ccnc1 (stereo not drawn) — lower, 26.4%
- Cc1sc(CNS(N)(=O)=O)nc1-c1ccc(Cl)cc1 — lower, -20.6%
- CCC(N)C(=O)N1CCC(OCc2ccc(Cl)c(Cl)c2)CC1 (stereo not drawn) — lower, 47.7%
- CNC(=O)CN1CCC(OCc2ccc(Cl)c(Cl)c2)CC1 — higher, 65.6%
- NC(=O)CN1CCC(OCc2ccc(Cl)c(Cl)c2)CC1 — lower, 33.1%
- CC1=N[C@@]2(CC[C@@H]3CN(Cc4ccccc4F)C[C@@H]32)C(=O)N1CC1CC1 — lower, 20.1%
- CCn1ncnc1C1CC(=O)NCc2nc(N)sc21 (stereo not drawn) — lower, 19.7%
- CC(C)C(=O)N1CCN(Cc2csc(-c3ncccn3)n2)CC1 — lower, 41.8%
- CC(=O)N1CCCN(Cc2csc(-c3ncccn3)n2)CC1 — lower, 30.8%
- Cc1ccc(-c2nc(CN3CCN(S(=O)(=O)N(C)C)CC3)cs2)o1 — higher, 52.1%
- Cc1ccc(-c2nc(CN3CCN(CC(=O)N(C)C)CC3)cs2)o1 — lower, 15.3%
- CC(C)CC(=O)N1CCN(Cc2csc(-c3ncccn3)n2)CC1 — lower, 10.6%
- OC(c1ccccc1)C1CCN(Cc2csc(-c3ncccn3)n2)CC1 (stereo not drawn) — higher, 59.8%
- CC(C)C(=O)N1CCN(Cc2csc(-c3ccccn3)n2)CC1 — lower, 47.4%
- CC(C)c1nc(CN2CCN(Cc3ccccn3)CC2)cs1 — lower, -53.5%
- COC(=O)N1CCN(Cc2csc(-c3ncccn3)n2)CC1 — lower, -42.5%
- Cc1ccc(-c2nc(CN3CCN(C(=O)C4CC4)CC3)cs2)o1 — lower, -34%
- CS(=O)(=O)N1CCN(Cc2csc(-c3ncccn3)n2)CC1 — higher, 56.8%
- CC(O)CN1CCN(Cc2csc(-c3ncccn3)n2)CC1 (stereo not drawn) — higher, 60.8%
- Cn1ccc(C(=O)NCc2ccc(N3CCCCC3)nc2)cc1=O — lower, 46.2%
- O=C(O)[C@]12CCCN(Cc3ccncc3)C[C@H]1CN(c1ncccn1)C2 — lower, -20.1%
- Cn1cnc2c1C(COCC1CCOCC1)CN(Cc1ccccn1)C2 (stereo not drawn) — lower, 36.9%

Source: ChEMBL document CHEMBL4513216, “Probing the Open Global Health Chemical Diversity Library for Multistage-Active Starting Points for Next-Generation Antimalarials” (ACS Infect Dis, 2020)
